The values below come from PubChem BioAssay AID651791 (National Center for Advancing Translational Sciences (NCATS), 2012).

The structures appear in SMILES notation. Records with an inconclusive call do not appear. The source made the active and inactive calls. Calls come from the whole dose curve; as a rule, active = well fitted inhibition curve with a large enough effect; inconclusive = small, poorly fitted or top-dose-only effect; inactive = no such curve, though single readings can be large or run the other way.
Potency is the fitted concentration of half-maximal effect.

This assay in a line: InCell qHTS Assay for Inhibitors of the mTORC1 Signaling Pathway in MEF (Tsc2-/-, p53-/-) Cells: Hit Validation. Note: nearly all actives have a fitted effect of over 75% in size. As to conditions: phospho-rpS6 immunofluorescence, 24 h; activity change, negative = inhibition: at 38.3 µM (top of the series). An excerpt:
The mammalian target of rapamycin (mTOR) is an intracellular serine/threonine kinase Aberrant regulation of mTOR signaling plays a causative role in a number of human diseases, including cancer, benign tumors such as lymphangioleiomyomatosis (LAM) and Tuberous Sclerosis Complex (TSC), and metabolic diseases such as diabetes and obesity. This project aims to identify inhibitors of ribosomal protein S6 (rpS6) phosphorylation. The phosphorylation of rpS6 is a key event downstream of mTOR activation. The assay uses a phospho-specific antibody of phospho-rpS6 to detect inhibitors of mTOR activation. Mutations in the Tsc1 and Tsc2 genes are the underlying genetic lesions responsible for TSC, causing constitutive activation of the mTORC1 pathway and leading to profound effects on cell metabolism. Aberrant metabolism in cancer has recently received significant attention as a target to develop therapeutic agents in the treatment of cancer.1 As Tsc2-/- cells have lost the ability to respond to energy and growth factor deprivation, these cells are unable to properly down regulate cellular biosynthetic processes in response to metabolic stress, and are thus extremely sensitive to glucose deprivation-induced death.2 A central goal of this project is to explore the unique cell survival and metabolic properties of cells with Tsc1 or Tsc2 by screening for compounds that selectively target the Tsc2-/- MEFs by screening both Tsc2-/- and WT MEF cell lines. We hope to better understand these aspects of TSC physiology in order to exploit them for therapeutic benefit. NIH Molecular Libraries Probe Production Centers Network [MLPCN] NIH Chemical Genomics Center [NCGC] MLPCN Grant: NS059428 Assay Submitter (PI): Blenis, John; Harvard University
For quantitative high throughput analysis of mTORC1 signaling, we developed a cell-based assay for immuno-fluorescence based detection of rpS6 phosphorylation on the Acumen Explorer that will be used a platform for the primary small molecule screen. Mouse embryonic fibroblasts (MEFs) are cultured in 1536-well plates using DMEM + 10% FBS. Twenty-four hrs after plating, test compounds (solubilized in DMSO) are delivered and incubated with the cells for 24 hrs at 37 degree Celsius. Following the incubation, media with compound is aspirated and the cells are fixed in 4% paraformaldehyde (PFA) containing PBS + 0.2% TX-100. Next, PFA is aspirated, cells are washed two times with PBS plus 0.2% TX-100 and the cells are blocked for 1 hr at room temperature (blocking buffer: LiCOR Blocking Buffer plus 0.2% TX-100). This is followed by aspiration and staining with Alexa-488 conjugated-phospho-rpS6 Ser235/236 antibody for 2 hours at room temperature (Cell Signaling Technology # 4803, 1:50 dilution in blocking buffer). Cells are washed two times with PBS plus 0.2% TX-100, and stained with 10 uM propidium iodide (PI) for 20-25 minutes for cell number measurement (1:500 dilution of Hoescht staining is also added for IN Cell imaging). The plates are scanned on the Acumen Explorer laser scanning instrument (TTP Labtech) using the 488nm laser for simultaneous excitation of the Alexa-488 and PI. The fluorescence emission from the Alexa-488 conjugated rpS6 phospho-235/236 antibody staining is selected using a […] band pass filter. Fluorescence emission from the PI stain is selected using a 575-640 nm band pass filter. The normalized phospho-S6 staining is calculated as the ratio of the integrated Alexa 488 intensity divided by the integrated PI intensity for the single concentration rapamycin control (7.5 nM) and DMSO columns. […] Inhibition of the pathway is defined based on the normalized phospho-S6 intensity in rapamycin treated cells. […]
In general terms: In qHTS, concentration-response curves come from the screen itself.
Regarding `CCOC(=O)c1cnc2ccc(OCC)cc2c1NCCc1ccc(OC)c(OC)c1`, the activity change, negative = inhibition is -100%.

For the compound `COC(=O)c1ccccc1NC(=O)c1nc(S(=O)(=O)Cc2cccc(C)c2)ncc1Cl`, the Potency was 3.69 µM (active).

In the case of `Cc1c(C(=O)OC2CCCCC2)[nH]c2c1C(=O)CC(c1ccccc1Cl)C2` (stereo not given), the activity change, negative = inhibition is -100%.

`Cc1nc2nncn2c(NCc2ccc(F)cc2)c1C`: the activity change, negative = inhibition is -100%.

For the compound `CCCCS(=O)(=O)c1oc(-c2ccc(F)cc2)nc1S(=O)(=O)c1ccc(C)cc1`, the Potency is 5.85 µM (active).

Regarding `O=C(c1ccc(CS(=O)c2ccccc2Cl)o1)N1CCN(c2cccc(C(F)(F)F)c2)CC1` (stereo not given), the activity change, negative = inhibition was -28.2%.

Take `CCOC(=O)c1c(NC(=O)c2ccc(S(=O)(=O)N(C)C)cc2)sc2c1CCN(C)C2`: the activity change, negative = inhibition is -26.7%.

Turning to `O=C(CC1(O)C(=O)N(CCc2ccccc2)c2ccc(Br)cc21)c1ccccc1O` (stereo not given), the activity change, negative = inhibition was determined as 1.72%.

Turning to `COc1cccc(C2CC(=O)Nc3cc4c(cc32)OCCO4)c1OC` (stereo not given), the activity change, negative = inhibition is -100%.

Consider `CCN(CC)CCOC(=O)c1ccc(NC(=O)c2nn(-c3ccc(C)cc3)c(=O)c3c2c2ccccc2n3C)cc1`, for which the Potency is 3.29 µM (active).

On to `COc1ccc(Cl)cc1S(=O)(=O)NCc1ccc2c(c1)CCN2C(=O)c1cccc(C)c1`, for which the activity change, negative = inhibition is -8.71%.

For `CCOc1cc(CNCCSc2nnnn2C)cc(Cl)c1OCc1ccc(Cl)cc1`, the activity change, negative = inhibition is -100%.

For `CC(=O)Nc1cccc(NC(=O)C(=O)NCCc2sc(-c3ccccc3)nc2C)c1`, the activity change, negative = inhibition was -9.58%.

In the case of `Cc1ccc(NC(=O)CSc2nc(=O)cc(N)n2CCc2ccccc2)cc1`, the activity change, negative = inhibition is -100%.

On to `Cc1ccccc1OCc1ccc(-c2nc(C#N)c(NCCCN(C)C)o2)o1`, for which the activity change, negative = inhibition is -100%.

In the case of `COc1ccc(C(=O)Nc2ccc(OCc3cc(=O)n4ccccc4n3)cc2)cc1`, the activity change, negative = inhibition was -100%.

For the compound `CCC(C)S(=O)(=O)c1oc(-c2ccc(F)cc2)nc1S(=O)(=O)c1ccc(F)cc1` (stereo not given), the Potency was 1.47 µM (active).

For the compound `CC(C)(C)c1ccc(C2NC(=O)c3n[nH]c(-c4cccs4)c32)cc1` (stereo not given), the activity change, negative = inhibition is -100%.

With `COc1ccc(-c2n[nH]c3c2C(c2ccc(O)cc2)N(c2ccc(Br)cc2)C3=O)cc1` (stereo not given), the activity change, negative = inhibition was -100%.

In the case of `Fc1ccc(Nc2nc3nonc3nc2Nc2cccc(C(F)(F)F)c2)cc1`, the activity change, negative = inhibition was -100%.

With `CCOc1ccccc1NC(=O)c1cn(C2CCCC2)c(=O)c2c1c1ccccc1n2C`, the activity change, negative = inhibition was -100%.

Turning to `COc1ccc(OCC(=O)NCc2ccc3c(c2)CCN3C(=O)c2cccc(C)c2)cc1`, the activity change, negative = inhibition was -100%.

Consider `CC(C)OCc1cc(CN2CCN(c3cccc(C(F)(F)F)c3)CC2)c(O)c2ncccc12`, for which the activity change, negative = inhibition was -100%.

On to `CC1=Nc2cc(C(=O)NC3CCCC3)ccc2Sc2ccc(Cl)cc21`, for which the activity change, negative = inhibition was -100%.

In the case of `CCOc1cc(CNc2ccc(O)cc2)cc(Cl)c1OCc1ccccc1`, the activity change, negative = inhibition was -100%.

In the case of `CCOC(=O)C1CCN(C(=O)CSc2c3c(nc4ccc(Cl)cc24)CCCC3)CC1`, the activity change, negative = inhibition was -100%.

As for `Cc1nn(C(C)C(=O)NC2CCC(C)CC2)c(=O)c2c1sc1ccccc12` (stereo not given), the activity change, negative = inhibition was -100%.

For `Cc1ccc(NC(=O)c2c(C)oc3ccc(O)c(CN(C)Cc4ccccc4)c23)c(C)c1`, the activity change, negative = inhibition was -100%.

`CCOC(=O)N1CCN(Cc2nc3cc(NC(=O)C(C)C)ccc3n2C(C)C)CC1`: the activity change, negative = inhibition is -100%.

On to `COc1ccc(-c2[nH]nc3nc(-c4cc(OC)c(OC)c(OC)c4)cc(C(=O)O)c23)cc1`, for which the activity change, negative = inhibition was -100%.

Take `COc1cc(C(=O)CC2(O)C(=O)N(Cc3ccccc3Cl)c3ccccc32)cc(OC)c1OC` (stereo not given): the activity change, negative = inhibition is -3.93%.

Turning to `CCn1c(=N)n(CCOc2ccc(Br)cc2)c2ccccc21`, the Potency is 14.7 µM (active).

As for `COc1ccc(/C=C/C(=O)Nc2ccc3nc(N4CCC(C)CC4)cc(C)c3c2)cc1OC`, the activity change, negative = inhibition is -100%.

Turning to `Cc1ccc(C)c(NC(=O)Nc2cc3c(cc2N2CCCCC2)n(C)c(=O)n3C)c1`, the activity change, negative = inhibition was -100%.

For `COc1cccc(-c2nc(SCC(=O)NCC3CCCO3)c(-c3ccc(F)cc3)[nH]2)c1` (stereo not given), the activity change, negative = inhibition is -100%.

In the case of `COc1cccc(-c2nc(S(=O)(=O)c3ccc(Cl)cc3)c(NCc3ccccc3)o2)c1`, the activity change, negative = inhibition was -100%.

`CCC(C)NC(=O)c1sc2nc(C)c(C(=O)Nc3ccc(C)cc3C)c(-c3ccc(Cl)cc3)c2c1N` (stereo not given): the activity change, negative = inhibition was -100%.

On to `Cc1c(C(=O)OC2CCC(C)CC2)[nH]c2c1C(=O)CC(c1ccc(F)cc1)C2` (stereo not given), for which the activity change, negative = inhibition is -1.27%.

Turning to `COc1ccc(-c2nc(S(=O)(=O)c3ccc(Cl)cc3)c(N3CCCCCC3)o2)cc1`, the activity change, negative = inhibition is -100%.

On to `COc1ccc(NS(=O)(=O)c2ccc(-n3cccn3)cc2)cc1OC`, for which the activity change, negative = inhibition is -100%.
